PubChem BioAssay (NCATS)
Inconclusive results are not listed. The source made the active and inactive calls. The call rests on the fitted dose curve; in most records, active means well fitted curve in the direction sought with a large enough effect; inconclusive means small, poorly fitted or top-dose-only effect, or another doubt; inactive means no such curve, though single readings can be large; an effect the other way counts as inactive or inconclusive.

Key:
[1] = Cell Viability - N2a (AID 540); further: nearly all actives have a fitted effect of over 45% in size
Outline: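 N2a mouse neuroblastoma, 1500 cells/well, 5 hr settle; compound 40 hr, 37 °C; CellTiter-Glo 20 min RT; luminescence; Hill-fit AC50.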

[2] = Cell Viability - HUV-EC-C (AID 542);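 further: cells exposed to compound for 40 hours; nearly all actives have a fitted effect of over 35% in size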
Outline: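 Luminescent ATP read-out (CellTiter-Glo, 20 min room temperature) after 40 hr compound treatment of HUV-EC-C cells at 37 °C. Concentration-response data fitted with the standard Hill equation to give AC50; tamoxifen and doxorubicin served as positive controls.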

[3] = Cell Viability - H-4-II-E (AID 543);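 further: cells exposed to compound for 40 hours; nearly all actives have a fitted effect of over 35% in size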
Outline: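 qHTS, rat hepatoma H-4-II-E, 1500 cells/well; 40 hr compound exposure, 37 °C; CellTiter-Glo ATP luminescence after 20 min RT; AC50 by standard Hill fit.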

[4] = Cell Viability - SH-SY5Y (AID 544);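 further: cells exposed to compound for 40 hours; nearly all actives have a fitted effect of over 55% in size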
Outline: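 SH-SY5Y, 1500 cells/well, 5 hr pre-incubation 37 °C; cpd 40 hr 37 °C; CellTiter-Glo 20 min RT; luminescence (ATP) read. qHTS concentration-response, Hill fit → AC50. Tamoxifen, doxorubicin as positive controls.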

[5] = Cell Viability - Renal Proximal Tubule (AID 545);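 further: cells exposed to compound for 40 hours; nearly all actives have a fitted effect of over 40% in size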
Outline: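 Cytotoxicity is scored as a concentration-dependent drop in cellular ATP in primary rat renal proximal tubule cells exposed for 40 hr. AC50 derives from Hill modelling.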

[6] = Cell Viability - Mesenchymal (AID 546);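 further: cells exposed to compound for 40 hours before reading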
Outline: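 Human renal mesenchymal cells (glomerulus-derived), 1000 cells/well, 5 hr 37 °C pre-incubation; compound 40 hr, 37 °C; CellTiter-Glo, 20 min RT; luminescence; AC50 via Hill equation.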

[7] = Cellular Toxicity (caspase-3) HepG2 (AID 654);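 further: cells exposed to compound for 16 hours before reading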
Outline: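 Luminescent Caspase-Glo 3/7 readout after 16 hr compound exposure of human hepatocellular carcinoma HepG2 cells at 37 °C; qHTS concentration-response, normalized DMSO = 0%, 100 uM tamoxifen = 100%; AC50 by standard Hill equation.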

[8] = Cellular Toxicity (caspase-3) Jurkat (AID 655);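 further: cells exposed to compound for 16 h at 37 °C before reading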
Outline: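 Caspase 3/7 activation is scored as increased luminescence in Jurkat cells cultured with compound for 16 hours in complete medium. AC50 values come from Hill fits of qHTS concentration-response data normalized to DMSO and 100 uM tamoxifen controls.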

[9] = Cellular Toxicity (caspase-3) HUV-EC-C (AID 656)
Outline: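 Read-out: luminescence proportional to caspase 3/7 activity, measured 20 min after adding Caspase-Glo 3/7 reagent. Cells (HUV-EC-C) had received compound for 16 hr at 37°C. Increases relative to DMSO and 100 uM tamoxifen gave concentration-response AC50 values.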

[10] = Cellular Toxicity (caspase-3) SHSY5Y (AID 657);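 further: cells exposed to compound for 16 hours at 37 °C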
Outline: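 Cells plated and incubated 5 h at 37 °C, dosed over a concentration range, incubated 16 h, then given Caspase-Glo 3/7 reagent for 1 h at room temperature before luminescence reading. Staurosporine (10 uM) defined full stimulation.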

[11] = Cellular Toxicity (caspase-3) BJ (AID 658)
Outline: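 qHTS, BJ fibroblasts, 1000 cells/well; 5 hr preincubation, 16 hr compound, 37 °C; Caspase-Glo 3/7 reagent, 1 hr RT; luminescence. DMSO = 0%, 10 uM staurosporine = 100%. Hill-equation AC50.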

[12] = Cellular Toxicity (caspase-3) MRC-5 (AID 659)
Outline: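 MRC-5 fibroblasts, 1500/well; 16 h cpd, 37 °C; Caspase-Glo 3/7, 1 h RT; lumi read. Norm: DMSO = 0%, 10 uM staurosporine = 100%. Hill-fit AC50 from qHTS conc-response.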

[13] = Cellular Toxicity (caspase-3) Mesangial (AID 660);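 further: cells exposed to compound for 16 h before the caspase read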
Outline: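 Luminescent Caspase-Glo 3/7 readout (aminoluciferin substrate cleavage, 20 min RT) after 16 h compound exposure at 37 °C of normal human mesangial cells. Signal increase normalized between DMSO basal and 100 uM tamoxifen; Hill-equation AC50.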

[14] = Cellular Toxicity (caspase-3) SK-N-SH (AID 661)
Outline: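 Luminescent Caspase-Glo 3/7 read-out after 16 hr compound exposure of SK-N-SH neuroblastoma cells at 37 °C. Signal increase normalized to DMSO (basal) and 10 uM staurosporine (100%); AC50 from Hill equation fits of qHTS concentration-response data.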

[15] = Cellular Toxicity (caspase-3) H-4-II-E (AID 663);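 further: cells exposed to compound for 16 hr before readout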
Outline: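 H-4-II-E rat hepatoma, 1500 cells/well, 5 hr settle at 37 °C; compound 16 hr, 37 °C, complete medium; Caspase-Glo 3/7, 20 min RT; luminescence. DMSO = 0%, 100 uM tamoxifen = 100%; Hill-equation AC50.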

Measured: outcome

C[C@@H]1C[C@H]2[C@@H]3CCC4=CC(=O)C=C[C@]4(C)[C@@]3(F)[C@@H](O)C[C@]2(C)[C@@]1(O)C(=O)CO
inactive: [1] | [2] | [3] | [4] | [5] | [6] | [7] | [8] | [9] | [10] | [11] | [12] | [13] | [14] | [15]
